Consider seven molecules from ChEMBL document CHEMBL2218924, “A broad activity screen in support of a chemogenomic map for kinase signalling research and drug discovery” (Biochem J, 2013).

The target in assay [1] is T1, Rhodopsin kinase GRK7 (Homo sapiens) (UniProt Q8WTQ7).
T1 sequence (whole entry): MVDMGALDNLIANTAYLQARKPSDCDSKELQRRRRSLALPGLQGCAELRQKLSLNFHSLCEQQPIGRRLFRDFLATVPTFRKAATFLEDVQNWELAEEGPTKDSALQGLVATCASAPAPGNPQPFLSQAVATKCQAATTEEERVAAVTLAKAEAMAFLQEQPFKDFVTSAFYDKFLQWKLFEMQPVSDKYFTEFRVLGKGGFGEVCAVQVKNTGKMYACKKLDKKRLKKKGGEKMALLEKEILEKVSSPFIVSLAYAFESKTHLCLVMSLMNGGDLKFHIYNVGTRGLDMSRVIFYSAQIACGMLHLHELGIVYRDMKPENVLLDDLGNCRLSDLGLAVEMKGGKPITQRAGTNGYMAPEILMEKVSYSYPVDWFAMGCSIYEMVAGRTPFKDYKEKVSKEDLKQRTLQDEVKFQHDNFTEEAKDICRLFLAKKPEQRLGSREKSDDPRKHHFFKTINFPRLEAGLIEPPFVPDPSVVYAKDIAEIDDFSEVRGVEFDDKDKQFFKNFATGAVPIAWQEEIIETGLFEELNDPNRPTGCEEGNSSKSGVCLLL
Conditions: at 10 µM.

Assay [2] concerns the target Glycogen synthase kinase-3 alpha (Homo sapiens) (UniProt P49840). Conditions: at 1 µM.
Assay [3] has the same target. The settings on record: at 10 µM.
Assay [4] has as its target Glycogen synthase kinase-3 beta (Homo sapiens) (UniProt P49841). The settings on record: at 1 µM.
For assay [5] the target is unchanged. Conditions: at 10 µM.
For assay [6], the target named is Homeodomain-interacting protein kinase 1 (Homo sapiens) (UniProt Q86Z02). Conditions: at 1 µM.
Chain of Homeodomain-interacting protein kinase 1 (Homo sapiens) (Q86Z02 whole entry, looked up): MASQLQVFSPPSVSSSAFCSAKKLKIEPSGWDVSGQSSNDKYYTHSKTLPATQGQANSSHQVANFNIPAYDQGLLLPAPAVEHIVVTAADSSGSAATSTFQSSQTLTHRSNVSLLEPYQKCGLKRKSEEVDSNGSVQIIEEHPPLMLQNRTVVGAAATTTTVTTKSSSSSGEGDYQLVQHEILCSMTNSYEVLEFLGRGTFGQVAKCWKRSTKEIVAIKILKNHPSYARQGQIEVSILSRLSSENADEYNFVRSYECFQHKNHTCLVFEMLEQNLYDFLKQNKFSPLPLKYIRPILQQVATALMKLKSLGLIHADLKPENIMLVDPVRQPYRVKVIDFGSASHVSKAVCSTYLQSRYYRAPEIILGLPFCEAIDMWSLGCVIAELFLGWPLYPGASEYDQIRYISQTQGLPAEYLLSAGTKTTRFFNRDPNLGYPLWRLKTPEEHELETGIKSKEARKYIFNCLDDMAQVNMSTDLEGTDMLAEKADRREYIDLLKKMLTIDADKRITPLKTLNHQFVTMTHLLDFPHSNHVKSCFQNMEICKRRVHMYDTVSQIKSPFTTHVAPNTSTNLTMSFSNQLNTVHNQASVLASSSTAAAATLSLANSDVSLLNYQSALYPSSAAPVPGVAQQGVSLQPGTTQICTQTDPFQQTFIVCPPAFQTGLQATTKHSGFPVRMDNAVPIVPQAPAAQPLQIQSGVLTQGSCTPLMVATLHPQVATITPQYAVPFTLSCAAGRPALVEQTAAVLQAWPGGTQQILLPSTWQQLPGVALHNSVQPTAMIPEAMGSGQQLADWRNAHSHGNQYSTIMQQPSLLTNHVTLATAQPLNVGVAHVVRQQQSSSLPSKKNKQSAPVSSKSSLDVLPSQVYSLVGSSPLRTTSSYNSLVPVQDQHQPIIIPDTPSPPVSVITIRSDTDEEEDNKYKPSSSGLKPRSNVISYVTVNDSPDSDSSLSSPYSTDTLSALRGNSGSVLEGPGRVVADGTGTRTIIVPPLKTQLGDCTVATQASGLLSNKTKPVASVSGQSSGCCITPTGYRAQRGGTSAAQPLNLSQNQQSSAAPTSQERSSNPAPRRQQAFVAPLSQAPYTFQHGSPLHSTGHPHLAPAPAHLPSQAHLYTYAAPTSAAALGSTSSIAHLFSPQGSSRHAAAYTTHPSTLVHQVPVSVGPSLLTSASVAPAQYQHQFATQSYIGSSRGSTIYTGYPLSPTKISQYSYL
Assay [7] shares this target. Conditions: at 10 µM.
In assay [8] the target is Homeodomain-interacting protein kinase 2 (Homo sapiens) (UniProt Q9H2X6). Conditions: at 1 µM.
Chain of Homeodomain-interacting protein kinase 2 (Homo sapiens) (Q9H2X6 whole entry, looked up): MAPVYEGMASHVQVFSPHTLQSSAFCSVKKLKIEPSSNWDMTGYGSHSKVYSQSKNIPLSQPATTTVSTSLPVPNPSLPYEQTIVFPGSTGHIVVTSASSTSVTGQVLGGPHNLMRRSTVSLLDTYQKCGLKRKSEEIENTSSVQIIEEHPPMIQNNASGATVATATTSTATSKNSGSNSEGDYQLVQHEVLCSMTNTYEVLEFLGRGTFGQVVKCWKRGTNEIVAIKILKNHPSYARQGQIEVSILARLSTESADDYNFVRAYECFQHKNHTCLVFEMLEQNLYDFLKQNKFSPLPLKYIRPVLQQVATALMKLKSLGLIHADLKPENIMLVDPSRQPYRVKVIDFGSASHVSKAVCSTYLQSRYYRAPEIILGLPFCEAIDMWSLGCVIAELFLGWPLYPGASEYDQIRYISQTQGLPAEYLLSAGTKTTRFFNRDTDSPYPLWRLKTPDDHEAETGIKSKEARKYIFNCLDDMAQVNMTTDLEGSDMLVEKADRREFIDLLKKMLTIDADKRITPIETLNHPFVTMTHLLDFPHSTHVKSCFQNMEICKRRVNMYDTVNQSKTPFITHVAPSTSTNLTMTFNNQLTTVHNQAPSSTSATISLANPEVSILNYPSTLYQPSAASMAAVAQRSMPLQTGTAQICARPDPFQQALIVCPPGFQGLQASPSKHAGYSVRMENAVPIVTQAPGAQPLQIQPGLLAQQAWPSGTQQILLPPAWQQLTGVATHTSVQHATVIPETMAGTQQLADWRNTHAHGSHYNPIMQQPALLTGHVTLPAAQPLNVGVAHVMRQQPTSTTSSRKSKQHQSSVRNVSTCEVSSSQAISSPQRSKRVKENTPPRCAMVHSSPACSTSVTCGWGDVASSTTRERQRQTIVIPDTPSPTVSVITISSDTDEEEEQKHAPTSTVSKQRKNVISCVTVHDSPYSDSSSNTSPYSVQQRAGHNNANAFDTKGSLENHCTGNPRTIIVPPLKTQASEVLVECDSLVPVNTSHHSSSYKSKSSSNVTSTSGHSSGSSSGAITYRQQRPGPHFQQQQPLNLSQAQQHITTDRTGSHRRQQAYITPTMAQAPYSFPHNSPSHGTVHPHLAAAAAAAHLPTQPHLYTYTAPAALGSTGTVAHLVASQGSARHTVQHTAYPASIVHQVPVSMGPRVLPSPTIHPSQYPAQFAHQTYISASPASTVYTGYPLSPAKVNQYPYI
For assay [9] the target is unchanged. Conditions: at 10 µM.
Assay [10] addresses Homeodomain-interacting protein kinase 3 (Homo sapiens) (UniProt Q9H422). Conditions: at 1 µM.
The target is the same in assay [11]. Conditions: at 10 µM.
The target of assay [12] is T2, Serine/threonine-protein kinase haspin (Homo sapiens) (UniProt Q8TF76).
T2 sequence (whole entry): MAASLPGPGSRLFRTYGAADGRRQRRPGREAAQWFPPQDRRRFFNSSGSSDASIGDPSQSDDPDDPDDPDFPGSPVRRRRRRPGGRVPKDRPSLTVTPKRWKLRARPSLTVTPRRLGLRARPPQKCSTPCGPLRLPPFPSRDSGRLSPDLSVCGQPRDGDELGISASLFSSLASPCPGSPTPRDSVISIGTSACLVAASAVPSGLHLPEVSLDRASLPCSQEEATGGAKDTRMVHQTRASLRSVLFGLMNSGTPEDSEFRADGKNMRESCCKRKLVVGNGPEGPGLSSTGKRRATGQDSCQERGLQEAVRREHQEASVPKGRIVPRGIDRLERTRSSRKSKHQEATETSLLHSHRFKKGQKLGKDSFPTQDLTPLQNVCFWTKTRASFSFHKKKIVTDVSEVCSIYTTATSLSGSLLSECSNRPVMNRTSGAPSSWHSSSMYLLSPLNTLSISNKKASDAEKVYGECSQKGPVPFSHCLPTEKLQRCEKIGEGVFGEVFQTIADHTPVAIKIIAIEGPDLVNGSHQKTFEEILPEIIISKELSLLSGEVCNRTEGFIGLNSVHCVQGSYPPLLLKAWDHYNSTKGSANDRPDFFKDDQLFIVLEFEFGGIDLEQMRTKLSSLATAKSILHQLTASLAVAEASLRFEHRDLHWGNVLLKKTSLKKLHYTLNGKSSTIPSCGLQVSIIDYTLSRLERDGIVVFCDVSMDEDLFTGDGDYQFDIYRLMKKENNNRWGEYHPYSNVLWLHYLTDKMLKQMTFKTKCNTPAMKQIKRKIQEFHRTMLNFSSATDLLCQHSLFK
Conditions: at 1 µM.

In assay [13] the target is T2, Serine/threonine-protein kinase haspin (Homo sapiens). Conditions: at 10 µM.
The target of assay [14] is Tyrosine-protein kinase HCK (Homo sapiens) (UniProt P08631). The settings on record: at 1 µM.
Chain of Tyrosine-protein kinase HCK (Homo sapiens) (P08631 2-526 limits assumed): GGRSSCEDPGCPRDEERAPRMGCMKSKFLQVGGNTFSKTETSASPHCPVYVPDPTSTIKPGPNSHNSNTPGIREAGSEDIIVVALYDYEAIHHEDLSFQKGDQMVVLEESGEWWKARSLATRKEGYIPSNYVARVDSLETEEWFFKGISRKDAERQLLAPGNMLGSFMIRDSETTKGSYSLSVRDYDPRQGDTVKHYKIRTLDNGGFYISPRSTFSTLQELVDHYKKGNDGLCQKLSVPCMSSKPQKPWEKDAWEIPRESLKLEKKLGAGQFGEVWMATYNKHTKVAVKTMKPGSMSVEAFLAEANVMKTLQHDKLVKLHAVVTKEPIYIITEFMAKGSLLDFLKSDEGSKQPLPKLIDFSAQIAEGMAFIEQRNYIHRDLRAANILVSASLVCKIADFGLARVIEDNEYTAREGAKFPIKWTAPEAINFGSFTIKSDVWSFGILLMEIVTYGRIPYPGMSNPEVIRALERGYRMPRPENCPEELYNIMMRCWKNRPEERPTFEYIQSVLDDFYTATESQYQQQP
Assay [15] shares this target. Conditions: at 10 µM.
Assay [16] shares this target. Conditions: at 1 µM. This is another data set of the same source.
For assay [17] the target is unchanged. Conditions: at 10 µM. The source holds these as a separate data set.
For assay [18], the target named is Insulin-like growth factor 1 receptor (Homo sapiens) (UniProt P08069). Conditions: at 1 µM.
Chain of Insulin-like growth factor 1 receptor (Homo sapiens) (P08069 31-736 limits assumed): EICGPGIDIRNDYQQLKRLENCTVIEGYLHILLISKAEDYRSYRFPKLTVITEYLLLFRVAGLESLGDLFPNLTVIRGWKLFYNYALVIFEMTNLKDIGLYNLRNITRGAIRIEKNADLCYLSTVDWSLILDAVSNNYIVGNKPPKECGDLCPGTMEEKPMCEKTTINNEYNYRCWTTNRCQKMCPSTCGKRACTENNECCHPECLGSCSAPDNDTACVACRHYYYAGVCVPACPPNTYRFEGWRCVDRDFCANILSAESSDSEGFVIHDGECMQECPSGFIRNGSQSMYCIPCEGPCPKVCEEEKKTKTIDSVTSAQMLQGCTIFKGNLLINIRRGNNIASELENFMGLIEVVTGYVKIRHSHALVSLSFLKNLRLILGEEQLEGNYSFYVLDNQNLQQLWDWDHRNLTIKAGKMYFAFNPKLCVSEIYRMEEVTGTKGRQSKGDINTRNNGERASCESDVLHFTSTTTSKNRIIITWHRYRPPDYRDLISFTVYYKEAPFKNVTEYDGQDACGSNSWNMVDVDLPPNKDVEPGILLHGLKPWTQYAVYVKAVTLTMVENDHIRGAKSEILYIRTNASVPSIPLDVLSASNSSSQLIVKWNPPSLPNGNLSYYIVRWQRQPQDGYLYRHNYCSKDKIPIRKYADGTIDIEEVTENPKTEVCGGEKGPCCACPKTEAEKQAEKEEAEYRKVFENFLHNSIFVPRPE
Chain of Insulin-like growth factor 1 receptor (Homo sapiens) (P08069 741-1367 limits assumed): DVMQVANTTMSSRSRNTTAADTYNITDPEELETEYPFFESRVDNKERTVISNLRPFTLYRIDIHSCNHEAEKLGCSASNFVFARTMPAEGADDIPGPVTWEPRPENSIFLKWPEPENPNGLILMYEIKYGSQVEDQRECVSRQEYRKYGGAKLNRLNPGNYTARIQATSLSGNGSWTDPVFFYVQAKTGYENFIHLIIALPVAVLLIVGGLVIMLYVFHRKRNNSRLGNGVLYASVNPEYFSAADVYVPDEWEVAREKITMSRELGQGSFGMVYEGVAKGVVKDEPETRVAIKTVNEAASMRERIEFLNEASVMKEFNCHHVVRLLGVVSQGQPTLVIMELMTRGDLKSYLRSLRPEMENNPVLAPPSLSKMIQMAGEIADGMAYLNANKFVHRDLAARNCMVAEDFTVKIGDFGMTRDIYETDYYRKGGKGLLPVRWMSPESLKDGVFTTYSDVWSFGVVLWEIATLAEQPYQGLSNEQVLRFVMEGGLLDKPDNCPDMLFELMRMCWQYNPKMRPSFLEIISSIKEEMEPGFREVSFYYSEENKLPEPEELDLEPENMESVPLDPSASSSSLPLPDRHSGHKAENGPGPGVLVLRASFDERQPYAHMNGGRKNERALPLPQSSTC
The target is the same in assay [19]. Conditions: at 10 µM.
Assay [20] addresses T3, Protein kinase C zeta type (Homo sapiens) (UniProt Q05513).
T3 sequence (whole entry): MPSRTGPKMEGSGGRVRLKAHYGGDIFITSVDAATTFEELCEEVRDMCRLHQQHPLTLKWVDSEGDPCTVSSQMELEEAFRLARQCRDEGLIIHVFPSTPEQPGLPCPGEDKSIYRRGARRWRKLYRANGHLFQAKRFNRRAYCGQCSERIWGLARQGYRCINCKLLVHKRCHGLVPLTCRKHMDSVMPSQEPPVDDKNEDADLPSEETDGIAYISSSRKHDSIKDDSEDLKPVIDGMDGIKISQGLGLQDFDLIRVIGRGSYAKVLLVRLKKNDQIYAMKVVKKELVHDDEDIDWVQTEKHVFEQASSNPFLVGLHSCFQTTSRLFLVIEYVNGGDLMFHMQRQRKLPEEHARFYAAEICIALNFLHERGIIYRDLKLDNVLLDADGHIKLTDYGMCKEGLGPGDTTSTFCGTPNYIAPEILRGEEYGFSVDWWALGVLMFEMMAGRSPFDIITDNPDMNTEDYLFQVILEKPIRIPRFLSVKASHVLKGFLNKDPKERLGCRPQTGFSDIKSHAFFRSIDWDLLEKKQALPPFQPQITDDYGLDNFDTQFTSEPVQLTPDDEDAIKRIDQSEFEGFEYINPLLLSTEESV
The settings on record: at 10 µM.

Each structure is given as a SMILES string.

Chain of Glycogen synthase kinase-3 alpha (Homo sapiens) (P49840 2-483 limits assumed): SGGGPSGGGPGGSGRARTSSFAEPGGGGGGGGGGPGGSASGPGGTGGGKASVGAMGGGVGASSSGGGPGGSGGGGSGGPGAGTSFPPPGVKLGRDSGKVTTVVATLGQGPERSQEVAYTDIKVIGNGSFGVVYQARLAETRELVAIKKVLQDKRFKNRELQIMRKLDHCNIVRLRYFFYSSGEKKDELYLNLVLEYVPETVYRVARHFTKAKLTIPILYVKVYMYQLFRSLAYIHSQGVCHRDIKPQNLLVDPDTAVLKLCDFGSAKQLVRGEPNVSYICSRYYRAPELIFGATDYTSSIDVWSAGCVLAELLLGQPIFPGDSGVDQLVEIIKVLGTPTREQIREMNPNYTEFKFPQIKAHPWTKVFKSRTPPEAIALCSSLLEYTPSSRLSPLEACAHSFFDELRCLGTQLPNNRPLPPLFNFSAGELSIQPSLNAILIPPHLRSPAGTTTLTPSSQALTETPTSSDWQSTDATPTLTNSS

For the molecule `COc1cc2ncnc(Nc3ccc(O)c(Br)c3)c2cc1OC`, the residual activity in assay [1] came to 69%; in assay [2], 116%; in assay [3], 108%; in assay [4], 89%; in assay [5], 86%; in assay [6] it was 97%. Also, the residual activity in assay [7] worked out at 104%; in [8], 87%; in [9], 75%; in assay [10], 95%; in assay [11] it was 92%; in assay [12], 65%. Besides, the residual activity is 24% in assay [13]; 32% in assay [14]; 4% in assay [15]; 29% in assay [16]; 7% in assay [17]; 71% in assay [18]. The figures for the residual activity in [19] and in [20] were 73% and 95%, respectively.

Regarding `O=c1c2ccccc2[nH]c(=S)n1CCN1CCC(=C(c2ccc(F)cc2)c2ccc(F)cc2)CC1`, the residual activity was found to be 97% in [1]; 102% in assay [2]; 142% in assay [3]; 99% in assay [4]; 123% in assay [5]; 94% in assay [6]. The residual activity was 106% in [7]; 102% in assay [8]; 94% in [9]; 100% in [10]; 88% in assay [11]; 84% in assay [12]. The residual activity in assay [13] stood at 52%; in assay [14], 73%; in assay [15] it was 38%; in assay [16], 101%; in assay [17], 101%; in assay [18], 119%. The values for the residual activity in assay [19] and in assay [20] were 104% and 94%, respectively.

Take `CC#CC(=O)Nc1cc2c(Nc3ccc(F)c(Cl)c3)ncnc2cn1`: the residual activity was determined as 76% in [1]; 129% in [2]; 125% in assay [3]; 97% in assay [4]; 82% in assay [5]; 98% in assay [6]. Moreover, the residual activity in assay [7] was 111%; in assay [8], 103%; in [9], 103%; in [10], 88%; in [11], 95%; in assay [12], 119%. In addition, the residual activity stood at 98% in [13]; 85% in assay [14]; 88% in assay [15]; 95% in assay [16]; 88% in assay [17]; 147% in assay [18]. Further, the residual activity in [19] came out at 86%; in assay [20], 103%.

With `CC(C)n1cnc2c(NCc3ccccc3)nc(NCCCO)nc21`, the residual activity stood at 74% in [1]; 105% in assay [2]; 101% in [3]; 134% in assay [4]; 114% in assay [5]; 111% in assay [6]. The residual activity was found to be 92% in assay [7]; 100% in assay [8]; 90% in assay [9]; 96% in assay [10]; 106% in [11]; 101% in assay [12]. Further, the residual activity amounted to 95% in assay [13]; 81% in assay [14]; 70% in assay [15]; 84% in assay [16]; 81% in assay [17]; 78% in assay [18]. The residual activity in assay [19] was 103%; in [20] it was 107%.

Turning to `CNc1cc2c(Nc3cccc(Br)c3)ncnc2cn1`, the residual activity is 81% in [1]; 123% in [2]; 91% in [3]; 106% in [4]; 117% in assay [5]; 103% in assay [6]. Also, the residual activity in assay [7] turned out to be 101%; in assay [8] it was 108%; in [9] it was 97%; in [10], 100%; in assay [11], 96%; in assay [12] it was 109%. Further, the residual activity in assay [13] was 53%; in assay [14], 68%; in [15], 30%; in assay [16] it was 62%; in assay [17], 50%; in assay [18], 118%. For the same molecule, the results for the residual activity in assay [19] and in assay [20] were 109% and 118%, respectively.

As for `Cc1ccc(NC2=CC(=O)c3sc(C)nc3C2=O)cc1`, the residual activity in assay [1] amounted to 89%; in [2], 119%; in [3] it was 106%; in assay [4], 117%; in assay [5] it was 118%; in assay [6], 100%. Moreover, the residual activity in assay [7] stood at 90%; in assay [8], 97%; in [9], 98%; in assay [10] it was 92%; in assay [11], 97%; in assay [12] it was 105%. The residual activity came to 116% in [13]; 85% in [14]; 74% in assay [15]; 103% in assay [16]; 99% in assay [17]; 75% in assay [18]. Also, the residual activity is 116% in assay [19] and 102% in [20].

Take `O=C1NC(=O)c2cc(Nc3ccc(F)cc3)c(Nc3ccc(F)cc3)cc21`: the residual activity in [1] was 77%; in [2], 84%; in assay [3], 40%; in assay [4], 69%; in assay [5], 27%; in assay [6], 93%. In addition, the residual activity in [7] came to 99%; in [8], 94%; in assay [9], 84%; in assay [10] it was 97%; in assay [11] it was 99%; in assay [12] it was 103%. Moreover, the residual activity was determined as 41% in assay [13]; 63% in [14]; 21% in assay [15]; 87% in assay [16]; 49% in assay [17]; 102% in [18]. Also, the results for the residual activity in assay [19] and in assay [20] were 108% and 101%, respectively.
